Screening data (PubChem)
ALOX12 inhib: 12-hLO (ALOX12) enzyme inhibition. P18054. purified 12-hLO, xylenol orange hydroperoxide absorbance. Potency, µM (doses to about 57.1 µM), for the others: at the highest dose activity change, negative = inhibition, usual class: inhibitors. actives 0.12% (n = 150,000). AID 1452; note: potency is the fitted concentration of half-maximal effect; nearly all actives have a fitted effect of over 55% in size
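Purified human 12hLO (150 nM), preincubated 15 min with compound, then 40 uM arachidonic acid for 30 min, room temperature, Hepes pH 7.0 with 0.01% Triton X-100. Hydroperoxide detected by ferrous iron/xylenol orange; 573/405 nm absorbance ratio gives reaction progress.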
HPGD inh: blocks human HPGD enzyme activity | P15428 | purified HPGD, NADH fluorescence kinetic, PGE2 substrate | Potency, µM, without a hit: at the top dose activity change, negative = inhibition, hits mostly inhibitors | actives 4.3% (n = 150,000) | AID 894; active = well fitted inhibition curve with a large enough effect, not every such curve was filed as active; inconclusive = small, poorly fitted or top-dose-only effect, or another doubt; inactive = no such curve, though single readings can be large or run the other way; note: potency is the fitted concentration of half-maximal effect
Target sequence (P15428 whole entry, looked up): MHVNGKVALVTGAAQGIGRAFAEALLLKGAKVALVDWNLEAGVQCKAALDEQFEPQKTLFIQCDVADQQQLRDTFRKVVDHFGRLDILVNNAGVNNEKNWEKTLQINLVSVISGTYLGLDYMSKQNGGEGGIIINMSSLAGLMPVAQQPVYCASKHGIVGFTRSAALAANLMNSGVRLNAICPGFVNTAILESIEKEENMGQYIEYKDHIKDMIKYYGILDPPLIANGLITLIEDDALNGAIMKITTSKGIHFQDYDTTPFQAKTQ
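NADH formation kinetics: reaction with 30 uM PGE2 and 1 mM NAD+ (final), 20 nM enzyme, Tris-HCl pH 8 with Tween 20, after 15 min compound preincubation at room temperature. Fluorescence change, last versus first of five reads.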
IMPase Li cell: membrane-permeable IMPase blocker, potentiated with lithium; CHO-M1 cells, IP1 TR-FRET (IP-One), carbachol + lithium; Potency, µM (top dose mostly 59.4 µM), for inactives: at the highest dose activity, negative = IMPase inhibition, usual class: inhibitors; actives 0.35% (n = 210,000); AID 1457;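 note: IP1 builds up when IMPase is blocked and the TR-FRET signal falls; potency is the fitted concentration of half-maximal effect; plate controls were basal vehicle for no effect and high inhibitor control for full effect; nearly all actives have a fitted effect of over 50% in size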
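CHO cells stably expressing M1 receptor (2000/well, cultured 16–30 h) treated 30 min at 37C with compound plus low lithium. Cytosolic IP1 by TR-FRET (665/620 ratio and 620 channel) after 10 min lysis; AC50 by Hill fit.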
IMPase cell inh: IMPase inhibition in cells | P97697 | CHO-M1 cells, IP1 accumulation, HTRF TR-FRET ratio | inhibition (IP1 accumulation), % at 46.1 µM | 120,000 tested, under 10 active | AID 901; active = well fitted curve in the direction sought with a large enough effect in the signal ratio, not every such curve was filed as active; inconclusive = small, poorly fitted or top-dose-only effect, or a change in a side signal; inactive = no such curve, though single readings can be large or run the other way; the % refers to the signal ratio;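 note: cells stimulated with carbachol in lithium chloride buffer; plate controls were DMSO basal wells for no effect and reference inhibitor wells for full effect; higher means more IMPase inhibition seen as more IP1 and lower FRET ratio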
Target sequence (P97697 whole entry, looked up): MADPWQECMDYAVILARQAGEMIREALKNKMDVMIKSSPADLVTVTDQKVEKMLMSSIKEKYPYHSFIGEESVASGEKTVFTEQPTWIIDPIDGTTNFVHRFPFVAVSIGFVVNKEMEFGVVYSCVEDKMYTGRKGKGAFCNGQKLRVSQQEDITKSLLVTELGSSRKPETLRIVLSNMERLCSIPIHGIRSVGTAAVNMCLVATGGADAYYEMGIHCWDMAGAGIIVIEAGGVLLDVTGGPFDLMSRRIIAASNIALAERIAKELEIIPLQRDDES
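CHO-M1, 2000 cells/well, cultured 16–30 h; cpd up to 46 uM; carbachol (50 uM solution, stimulation buffer w/ 50 mM LiCl, pH 7.4), 30 min 37C; IP-One TR-FRET, 10 min RT; Ex 320/Em 665, 620; Hill-fit AC50.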
PNC inhibitor: blocks assembly of the perinucleolar compartment; PC3M PTB-GFP, PNC prevalence imaging, 16 h; stronger effect = lower value; activity change (PNC), negative = inhibition, % at 10 µM; actives 3.1% (n = 140,000); AID 2417;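 active = readout at or below -70, meaning at least 70% loss of cells showing the perinucleolar compartment, a nuclear body marking cancer cells; inconclusive = readout between -30 and a set limit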;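 note: plate controls were DMSO wells for no effect and camptothecin positive control wells for full effect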
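Compounds are pinned in duplicate onto adhered PC3M cells stably expressing GFP-tagged PTB and incubated 16 h at 37 C. Cells are then fixed, nuclei stained with Hoechst, and PNC-positive cells counted.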
ALOX15B inhib: blocks human 15-lipoxygenase 2 activity; actives 0.56% (n = 110,000); O15296; Potency, µM (top dose mostly 57.1 µM), without a hit: top-dose activity change, negative = inhibition, most hits filed as inhibitors; AID 881; purified 15hLO-2, xylenol orange hydroperoxide absorbance; note: potency is the fitted concentration of half-maximal effect; nearly all actives have a fitted effect of over 60% in size
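Screening format was qHTS against 50 nM purified 15hLO-2 in Hepes pH 7.5 with detergent. Activity follows hydroperoxide formation from 45 uM arachidonic acid, measured as 573:405 nm absorbance ratio of the ferric-xylenol orange complex.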
* hit, by the source's call; ? = inconclusive; . = not tested or not shown; [ ] = another dose, or the depositor's remark. Sampled rows, rich in hits. Any-hit rate of the full collection: about 5.3%. Unless noted, calls come from the whole dose curve; as a rule, active = well fitted curve in the direction sought with a large enough effect; inconclusive = small, poorly fitted or top-dose-only effect, or another doubt; inactive = no such curve, though single readings can be large; an effect the other way counts as inactive or inconclusive. Unless noted, % is set by controls: 0 for no effect and ±100 for the full control effect.

SMILES	ALOX12 inhib	HPGD inh	IMPase Li cell	IMPase cell inh	PNC inhibitor	ALOX15B inhib
COc1ccc(OC)c(C2C(C(=O)c3cc4ccccc4o3)=C(O)C(=O)N2c2cc(C)on2)c1 (stereo not drawn)	-27%	-11%	11µM*	?	?	-4%
COc1ccc(OC)c(C2=Nn3c(nnc3-c3ccncc3)SC2)c1	-5%	-12%	.	.	.	.
COc1cc(/C=C(\C#N)c2nn(CCO)c(N)c2C#N)cc(OC)c1OC	.	.	-2%	.	.	.
CCC(=O)Nc1ccc(Nc2ccccc2)cc1	-1%	-22%	11%	4	?	-12%
Cc1ccc(N2CSC3=C(C#N)C(c4cccs4)CC(=O)N3C2)cc1 (stereo not drawn)	-17%	7.9µM*	-29%[38.3 µM]	-10	?	13µM*
O=C1/C(=C/c2cccnc2)Oc2cc(OS(=O)(=O)c3ccc(F)cc3)ccc21	-10%	16µM*	13%[38.3 µM]	-4	14	16%
CCCCOc1ccc(CC2CCC(=O)NC2=O)cc1 (stereo not drawn)	.	.	3%	.	.	.
COc1cc(NC(=S)NCc2cccs2)cc(OC)c1	-5%	18µM*	0%	.	33	.
Cc1nn(C(C)c2n[nH]c(=S)n2-c2cccc(Cl)c2)c(C)c1[N+](=O)[O-] (stereo not drawn)	-14%	22µM*	6%	2	86	.
CC(NC(=O)C(=O)NCC1CCCO1)c1ccccc1 (stereo not drawn)	.	.	-1%	.	.	.
CCOC(=O)c1c(N)sc2c1CCS(=O)(=O)C2	-8%	40µM*	-8%[38.3 µM]	2	-4	-3%
COc1ccc2nc3c(cc2c1)Cc1ccccc1-3	-23%	?	12%	.	.	-8%
CCOC(=O)N1CCN(C(=O)CSCc2ccccc2)CC1	0%	-7%	-4%	.	-2	.
CCc1cc2cc3c(cc2nc1SCC(=O)Nc1nccs1)OCO3	0%	-10%	13µM*	?	60	.
O=C(c1ccco1)N1CCN(C(=O)C2CCCO2)CC1 (stereo not drawn)	-4%	-9%	0%	-7	-100*	.
O=C(c1csc2c1CCCC2)N1CCCCC1	-1%	1.6µM*	24%[38.3 µM]	5	12	-2%
Cc1ccc(C#N)c(SCC(=O)Nc2nccs2)n1	.	.	13µM*	.	.	.
Cc1ccc(-n2c(SCC(=O)NCCN3C(=O)CSC3=O)nnc2-c2ccccc2)cc1	0%	-8%	-4%	.	31	.
Cc1ccn2c(-c3n[nH]c(=S)n3C)c(C)nc2c1	2%	?	0%	.	?	.
CC(C)(C)c1ccc(/C=N/Nc2ccc(C(=O)O)cc2)cc1	1%	14µM*	8%	.	23	.
CCOc1ccc(NC(=O)CSc2ccc3ccccc3n2)cc1	.	.	.	-7	.	.
Cc1cc(O)c(C(C)C)cc1N=C1CSC(=O)N1	-19%	32µM*	5%[38.3 µM]	-20	25	?
CC1CCN(C(=O)CSc2nc3ccccc3c(=O)n2Cc2ccc3c(c2)OCO3)CC1	-9%	-20%	6%[38.3 µM]	10	-18	-12%
CCOC(=O)C1CCN(C(=O)c2ccc(N(C)S(C)(=O)=O)cc2)CC1	2%	-14%	-10%[38.3 µM]	-7	-22	9%
Cc1ccc(S(=O)(=O)N(CC(=O)NCc2cccnc2)C2CCCCC2)cc1	.	.	12%	.	.	.
SMILES	ALOX12 inhib	HPGD inh	IMPase Li cell	IMPase cell inh	PNC inhibitor	ALOX15B inhib
Cc1nc2ccccn2c1C(=O)NCc1cccnc1	0%	-5%	-5%[38.3 µM]	-8	-85*	6%
CC1=Nn2c(nnc2-c2ccco2)SC1	-7%	32µM*	4%[38.3 µM]	-17	-19	-1%
Cc1nn(C2CCCCC2)c(N)c1-c1ccccc1	2%	11µM*	-5%[38.3 µM]	-9	31	-3%
CCN(CC)S(=O)(=O)c1ccc2oc(C(=O)N3CCCCCC3)c(C)c2c1	-1%	7.1µM*	15%[38.3 µM]	2	25	-9%
CCc1c(C)nc2ncnn2c1N1CCC(C(=O)N2CCN(c3ccccc3)CC2)CC1	3%	-7%	-3%[38.3 µM]	0	-88*	-14%
Cc1nc(N)sc1-c1csc(NCc2ccccc2)n1	-27%	18µM*	7%[38.3 µM]	8	-21	3%
Cc1ccc(C(=O)c2oc3ccccc3c2NC(=O)C(C)Oc2ccccc2Cl)cc1 (stereo not drawn)	.	.	.	-1	.	.
COc1cc2ccccc2cc1C(=O)NCC(c1cccs1)N(C)C (stereo not drawn)	.	.	22%	.	.	.
CC1=C(C(=O)OC(C)C)C(c2coc3ccccc3c2=O)C2=C(CCCC2=O)N1 (stereo not drawn)	5%	0%	-3%[38.3 µM]	2	-81*	-5%
Cc1nc(SCC(=O)c2cccs2)c2oc3ccccc3c2n1	-8%	13µM*	47%[38.3 µM]	0	31	-6%
Brc1ccc(C2C3=C(Nc4ncnn42)c2ccccc2OC3c2ccncc2)cc1 (stereo not drawn)	-1%	-10%	41%[38.3 µM]	7	37	30%
COc1ccccc1/C=C1\NC(=S)N(CC2CCCO2)C1=O (stereo not drawn)	-29%	28µM*	84%[38.3 µM]	10	-18	?
O=C(c1ccccc1)c1ccc(N2CCOCC2)c(F)c1	-1%	25µM*	-1%[38.3 µM]	1	?	-1%
COc1ccc(C(C[N+](=O)[O-])c2c(C)cc3ccccn23)cc1 (stereo not drawn)	.	.	12%	.	.	.
CC(C)(C)c1ccc(NC(=S)NCc2cccs2)cc1	?	-11%	14%[38.3 µM]	-4	-7	?
O=C(NC(NC(=S)Nc1ccccc1C(=O)O)C(Cl)(Cl)Cl)c1ccco1 (stereo not drawn)	-1%	?	-4%	.	?	.
